RORg inh: ROR gamma (mouse) transcription inhibition; P51450; Drosophila S2 Gal4-RORgamma UAS-luciferase reporter, 20 h; Potency, µM (highest dose often 53.6 µM), without a hit: top-dose activity change, negative = inhibition, usual class: inhibitors; hit rate 5.4% among 310,000; AID 2551; further: potency means the concentration at half of the fitted maximal effect; on the % scale 0 is the no-effect control and ±100 the full control effect; nearly all actives have a fitted effect of over 60% in size
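Luminescence from a UAS-regulated Photinus luciferase reporter in stably transfected Drosophila Schneider cells is measured; decreased signal marks ROR gamma inhibition. Fusion expression is induced by 700 uM copper sulfate for 20 hr.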
VP16 counter: counter-screen for ROR gamma inhibitors: Gal4-VP16 reporter; Drosophila S2 Gal4-VP16 UAS-luciferase, luminescence, 20 h; Potency, µM (top dose mostly 53.6 µM), for the others: top-dose activity, negative = inhibition, hits mostly inhibitors; hit rate 3.5% among 310,000;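 further: Gal4-VP16 expression switched on by copper sulfate through the metallothionein promoter; potency means the concentration at half of the fitted maximal effect; on the % scale 0 is the no-effect control and ±100 the full control effect; nearly all actives have a fitted effect of over 50% in size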
CtBP-E1A blk: inhibitors of CtBP/E1A interaction; AlphaScreen GST-E1A/His-CtBP binding, 1536-well; stronger effect = lower value; activity change, % (concentration not given with the values); hit rate 0.49% among 340,000; in the data active means activity change below about -65%; inconclusive means mostly about -30% to -63%; further: on the % scale 0 is the no-effect control and ±100 the full control effect
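Protein mix (5X: 125 nM each GST-E1A, His-CtBP) was incubated with pinned compound 2 h at 37 deg C in dark, in 50 mM Tris pH 8.0 buffer with 300 mM NaCl. Glutathione donor and nickel acceptor beads followed; AlphaScreen signal read after 1 h.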
Six1-Eya2 blk: inhibitors of human Six1/Eya2 interaction | AlphaScreen GST-Six1/His-Eya2 binding, biochemical; stronger effect = lower value | hit rate 0.56% among 360,000 | activity change, % (test concentration not listed) | Q15475+O00167; in the data active means activity change below about -65%; inconclusive means mostly about -30% to -63%; further: on the % scale 0 is the no-effect control and ±100 the full control effect
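AlphaScreen with GST-Six1 and His-Eya2 (5X mix: 250 nM and 500 nM), glutathione donor and nickel acceptor beads; buffer 50 mM Tris pH 8.0, 300 mM NaCl, 1 mM TCEP; 1 h at 37 C in the dark.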
MBNL1-CUG inh: inhibitors of human MBNL1 binding to CUG repeat RNA. Q9NR56. TR-FRET MBNL1-His/biotin-(CUG)12 binding, 665/545 ratio. Potency, µM (series often up to 57.5 µM), inactives show top-dose activity change, negative = inhibition, hits mostly inhibitors. hit rate 0.036% among 280,000. AID 2675; active means well fitted inhibition curve with a large enough effect in the signal ratio, with a control signal flat, not every such curve was filed as active; inconclusive means small, poorly fitted or top-dose-only effect, or effect the other way, or a change in a side signal; inactive means no such curve, though single readings can be large or run the other way; the % refers to the signal ratio; further: potency means the concentration at half of the fitted maximal effect; on the % scale 0 is the no-effect control and ±100 the full control effect
Target sequence (Q9NR56 whole entry, looked up): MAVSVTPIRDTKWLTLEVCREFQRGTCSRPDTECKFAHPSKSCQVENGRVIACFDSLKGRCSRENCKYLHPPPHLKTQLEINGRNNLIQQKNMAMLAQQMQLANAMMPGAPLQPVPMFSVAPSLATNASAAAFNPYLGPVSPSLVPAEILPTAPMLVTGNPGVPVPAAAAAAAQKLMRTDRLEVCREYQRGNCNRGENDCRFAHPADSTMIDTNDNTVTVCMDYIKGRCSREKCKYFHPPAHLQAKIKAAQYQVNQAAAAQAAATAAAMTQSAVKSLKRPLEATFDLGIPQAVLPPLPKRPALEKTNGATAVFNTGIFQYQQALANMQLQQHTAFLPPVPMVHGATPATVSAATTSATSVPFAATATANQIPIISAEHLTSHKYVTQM
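Compounds (final 92 nM to 58 uM) are added to His-tagged MBNL1 and biotin-(CUG)12, then terbium anti-His antibody and streptavidin-XL665 (5 nM final). After 60 min at room temperature, the 665/545 nm ratio is read.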
CBFb RUNX1 block: inhibitors of human CBF-beta and RUNX1 interaction | Q01196+Q13951 | AlphaScreen CBFb-His/RUNX1-biotin binding, biochemical | Potency, µM (highest dose often 59.8 µM), for inactives: top-dose activity, negative = inhibition, usual class: inhibitors | 230,000 tested, under 10 active | AID 1477; further: % of control where 0% means no effect
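Bead-based AlphaScreen assay; binding partners His-tagged CBF-beta and biotinylated RUNX1 at 30 nM each. Compound exposure 15 min after a 20-min protein preincubation; bead step 90 min; all steps at room temperature.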
* = called active by the depositor; ? = inconclusive; nt = not tested or not shown; [ ] = another dose, or the depositor's remark. The list is not random: actives were taken first. Their share in the collection is about 5.5%. Unless noted, the call rests on the fitted dose curve; in most records, active means well fitted curve in the direction sought with a large enough effect; inconclusive means small, poorly fitted or top-dose-only effect, or another doubt; inactive means no such curve, though single readings can be large; an effect the other way counts as inactive or inconclusive.

SMILES | RORg inh | VP16 counter | CtBP-E1A blk | Six1-Eya2 blk | MBNL1-CUG inh | CBFb RUNX1 block
Cc1ccccc1-n1c(-c2ccco2)n[nH]c1=S | 11µM* | ? | 3 | 5 | -4%[11.5 µM] | 5%
O=C(O)C1CC(=O)N(c2ccc(OCc3ccccc3Cl)cc2)C1 (centres undefined) | 14µM* | ? | 4 | 7 | -3% | 3%
Cc1ccc(Sc2ncccc2C(=O)NCc2cc([N+](=O)[O-])ccc2O)c(C)c1 | 5µM* | 7.1µM* | -29 | -21 | 2% | nt
COc1ccc(Cl)cc1NC(=O)NCc1ccco1 | 31% | 4% | nt | -1 | -3% | 4%
COc1ccc(-c2nc(-c3ccccn3)ncc2S(C)(=O)=O)cc1 | -21% | 8% | 0 | -3 | 20% | -22%
CC(C)N(C(=O)[C@H]1C[C@H](CC(=O)NCC23CC4CC(CC(C4)C2)C3)C(=O)N2CCc3c([nH]c4ccc(Cl)cc34)[C@]12C)C(C)C | nt | nt | 3 | 2 | nt | nt
C/C(Cn1nc([N+](=O)[O-])cc1C)=N\NC(=O)c1ccc(O)cc1O | 1.6µM* | 14µM* | -10 | -17 | 19% | -7%
Cc1ccnc2c1ccc1c(C)ccnc12 | nt | nt | -92* | -92* | nt | nt
CC1CCN(C(=S)NCCc2ccccc2)CC1 | ? | ? | 9 | 3 | -4% | 8%
Cn1c(=O)c2c(nc(N/N=C/c3ccc(OC(=O)c4ccco4)cc3)n2Cc2ccc(F)cc2)n(C)c1=O | -11% | 18µM* | -8 | -15 | -29% | 2%
Cc1ccc(C)c(NC(=O)c2ccc(S(=O)(=O)N(C)CC3CCCO3)cc2)c1 (centres undefined) | nt | nt | -6 | -4 | nt | nt
COc1ccccc1/C=C1\SC(=O)N(CC(=O)N(C)C2CCS(=O)(=O)C2)C1=O (centres undefined) | -35% | 3% | -1 | 1 | ? | nt
C[C@@](Cc1ccccc1)(NC(=O)CN)c1ccccc1 | 2% | 7% | nt | nt | nt | 8%[21.7 µM]
COc1ccc(CCNC(=S)Nc2cccc(C)c2C)cc1 | 4µM* | 7.9µM* | 2 | -3 | 3% | -4%
O=C(NCCC(=O)N1CCN(S(=O)(=O)c2ccccc2F)CC1)Nc1ccccc1 | nt | nt | -4 | 11 | nt | nt
O=c1cc2oc3cc(O)c(O)cc3c(-c3ccccc3[N+](=O)[O-])c-2cc1O | -32% | ? | nt | -71* | ? | nt
COc1cccc(/C=C/C(=O)c2cccc([N+](=O)[O-])c2)c1 | -101% | 4.5µM* | -5 | -3 | ? | 3%
Fc1ccc(CNC(=S)NCc2cccc(Cl)c2)cc1 | 45% | ? | ? | -6 | -5% | nt
Cc1cc(C)c(OCC(=O)Nc2nc(-c3ccccn3)cs2)c(C)c1 | 2.8µM* | ? | 0 | -5 | -4% | ?
CCOC(=O)N1CCN(C(=S)NC(=O)/C=C/c2ccc(C)cc2)CC1 | 5µM* | 5.6µM* | ? | -11 | 15% | nt
CCSc1nnc(NC(=O)c2cccc(OCc3c(C)noc3C)c2)s1 | -45% | 6% | -5 | 7 | -1% | 1%
Cc1cc(NCC(=O)Nc2ccc(C)c(S(=O)(=O)N3CCOCC3)c2)ccc1Br | nt | nt | -3 | -14 | nt | nt
COc1cccc(NC(=O)C2(C)CCN2C(=O)C2CCCCC2)c1 (centres undefined) | nt | nt | 1 | 0 | nt | nt
COC(=O)C(Cc1ccccc1)NC(=S)NC(=O)c1ccccc1 (centres undefined) | 3.2µM* | ? | 4 | -17 | -3% | ?
Nc1nc(-c2ccccc2)c(N=Nc2cccc3ccccc23)s1 | 31% | ? | -93* | -78* | ? | nt
SMILES | RORg inh | VP16 counter | CtBP-E1A blk | Six1-Eya2 blk | MBNL1-CUG inh | CBFb RUNX1 block
O=[N+]([O-])c1cc([N+](=O)[O-])c(Oc2c(F)ccc(F)c2F)cc1NN1CCCCC1 | -20% | -10% | -9 | -14 | 6% | nt
COc1ccc(S(=O)(=O)NCCOc2cccc3cccnc23)cc1OC | -3% | -2% | 4 | 3 | 2% | 5%
O=C(NCc1ccc(-c2nc3ccccc3s2)cc1)c1ccco1 | 4% | -16% | 4 | 4 | 14% | -8%
Cc1ccc(C(=O)Nc2nccs2)s1 | -6% | -11% | -10 | -14 | -16% | nt
O=C(COC(=O)CNC(=O)c1cccc(Br)c1)Nc1nnc(-c2ccccc2)o1 | nt | nt | -21 | 0 | nt | nt
CC(C)CC(=O)N/C(N)=N/c1nc2ccccc2o1 | 10µM* | -3% | 8 | 3 | nt | -1%
Cn1cc(C(=O)CCl)c2ccccc21 | 11µM* | 7.9µM* | nt | 0 | 3% | 11%
COc1ccccc1C(CNC(=O)C(CCSC)NC(=O)c1ccccc1Cl)N1CCCC1 (centres undefined) | nt | nt | 6 | -2 | nt | nt
CSCC[C@H](NC(=O)OC(C)(C)C)c1nnc(SCC=C(C)C)o1 | 11µM* | -20% | 0 | 2 | 2% | 8%
CS(=O)(=O)c1ccc(S(=O)CC(=O)Oc2ccc(Cl)cc2)c([N+](=O)[O-])c1 (centres undefined) | 4µM* | -25% | -9 | -7 | ? | 8%
O=C(Nc1ccc2nc3n(c(=O)c2c1)CCCC3)c1cccc([N+](=O)[O-])c1 | 35% | 5% | 0 | -66* | ? | -2%
Nc1c(Cl)ncnc1N/N=C/c1ccc2ccccc2n1 | 0.4µM* | 1µM* | -80* | -80* | ? | nt
O=C(Nc1ccsc1C(=O)O)c1ccc(Cl)cc1 | -38% | ? | -3 | ? | -13% | nt
Cc1ccnc(Sc2ccc([N+](=O)[O-])cc2[N+](=O)[O-])n1 | 13µM* | ? | 0 | -1 | ? | -5%
COc1cc(Cl)ccc1OC1(C)CCN(Cc2ccc(-c3ccccn3)cc2)C1 (centres undefined) | nt | nt | -16 | -26 | nt | nt
O=C(NC(=S)Nc1cccc2cccnc12)c1cccs1 | -1% | -5% | nt | -2 | -3% | 3%
O=C1OCCC1Sc1nnc(-c2ccccc2)o1 (centres undefined) | -19% | 9% | 3 | 5 | 0% | -3%
Cc1n[nH]c(C)c1CS(=O)(=O)c1ccccc1 | 2% | -2% | -22 | -8 | 1% | 2%
COc1ccc(/C=N/Nc2nc3ccccc3[nH]2)c(OC)c1OC | 13µM* | -25% | -17 | -4 | nt | -18%
COc1cccc2sc(Nc3nc(-c4ccccn4)cs3)nc12 | 0.045µM* | nt | nt | nt | 45% | -26%
CCOc1ccc(-c2c(C(=O)N/N=C(\C)c3ccccc3OC)nnn2-c2nonc2N)cc1 | 5.6µM* | -7% | 1 | 0 | -3% | nt
COCCNC(=S)N(CCc1c(C)[nH]c2ccc(C)cc12)Cc1ccco1 | 11µM* | -10% | -2 | -18 | -5% | ?

Source: PubChem
